The test system of test [1] is Plasmodium falciparum Sir2 (PF13_0152, Sir2A). As to the kind of experiment: Plasmodium falciparum Sir2A binding compounds – biochemical, small-molecule microarray, 635 nm fluorescence, primary screen (AID 1098).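 Also: score merges spot fluorescence intensity with its signal-to-noise ratio.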 The settings on record: fluorescence 635 nm, higher = more signal.
Test [2] is described as follows: probe aDKK1 binding to arrayed compounds – biochemical, biotinylated probe, 635/667 nm fluorescence, primary screen (AID 1099).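 Also: score merges 667nm spot fluorescence with signal to noise across triplicate slides.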 The settings on record: small-molecule microarray, higher = more signal.
Test [3] in a line: probe aCHRDL2 binding to arrayed compounds – biochemical, biotinylated probe, 635/667 nm fluorescence, primary screen (AID 1100). The settings on record: small-molecule microarray, higher = more signal.
A short description of test [4]: change in splice reporter luminescence, either direction, cell-based, HEK293, spliceosome inhibition project, primary screen (AID 1101).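 Also: HEK293 cells carrying a splicing-competent luciferase reporter gene; test concentration not given here.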 The settings on record: HEK293 splicing luciferase reporter, 24 h, higher = more signal, called active from +8 up or from −8 down. (In general: Reporter assays use an easily measured gene product as a stand-in for the process of interest.)

Test [5] deals with Fibroblast growth factor 10 (Homo sapiens) (UniProt O15520). As to the kind of experiment: compounds binding fibroblast growth factor 10 – biochemical, small-molecule microarray, 635 nm fluorescence, primary screen (AID 1102). The settings on record: FGF10 binding, fluorescence 635 nm, higher = more signal.
Chain of Fibroblast growth factor 10 (Homo sapiens) (O15520 whole entry, looked up): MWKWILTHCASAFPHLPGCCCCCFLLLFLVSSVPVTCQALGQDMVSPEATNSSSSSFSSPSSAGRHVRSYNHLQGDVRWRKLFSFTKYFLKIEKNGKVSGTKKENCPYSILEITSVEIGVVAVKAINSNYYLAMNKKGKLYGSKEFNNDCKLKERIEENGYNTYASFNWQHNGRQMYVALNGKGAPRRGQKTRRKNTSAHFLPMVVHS
Test [6] deals with glycogen synthase kinase-3 (GSK3A per assay name; protocol says GSK3B). As to the kind of experiment: compounds binding glycogen synthase kinase-3 – biochemical, small-molecule microarray, 635 nm fluorescence, GSK3A, primary screen (AID 1103). Also: the record names both GSK3A and GSK3B. The settings on record: fluorescence 635 nm, higher = more signal.
In test [7] the target is Epidermal growth factor receptor (Homo sapiens) (UniProt P00533). As to the kind of experiment: compounds binding epidermal growth factor receptor – biochemical, small-molecule microarray, 635 nm fluorescence, primary screen (AID 1104).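 Also: score merges 667 nm emission intensity with spot signal to noise over triplicate slides.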 The settings on record: EGFR binding, higher = more signal.
Chain of Epidermal growth factor receptor (Homo sapiens) (P00533 whole entry, looked up): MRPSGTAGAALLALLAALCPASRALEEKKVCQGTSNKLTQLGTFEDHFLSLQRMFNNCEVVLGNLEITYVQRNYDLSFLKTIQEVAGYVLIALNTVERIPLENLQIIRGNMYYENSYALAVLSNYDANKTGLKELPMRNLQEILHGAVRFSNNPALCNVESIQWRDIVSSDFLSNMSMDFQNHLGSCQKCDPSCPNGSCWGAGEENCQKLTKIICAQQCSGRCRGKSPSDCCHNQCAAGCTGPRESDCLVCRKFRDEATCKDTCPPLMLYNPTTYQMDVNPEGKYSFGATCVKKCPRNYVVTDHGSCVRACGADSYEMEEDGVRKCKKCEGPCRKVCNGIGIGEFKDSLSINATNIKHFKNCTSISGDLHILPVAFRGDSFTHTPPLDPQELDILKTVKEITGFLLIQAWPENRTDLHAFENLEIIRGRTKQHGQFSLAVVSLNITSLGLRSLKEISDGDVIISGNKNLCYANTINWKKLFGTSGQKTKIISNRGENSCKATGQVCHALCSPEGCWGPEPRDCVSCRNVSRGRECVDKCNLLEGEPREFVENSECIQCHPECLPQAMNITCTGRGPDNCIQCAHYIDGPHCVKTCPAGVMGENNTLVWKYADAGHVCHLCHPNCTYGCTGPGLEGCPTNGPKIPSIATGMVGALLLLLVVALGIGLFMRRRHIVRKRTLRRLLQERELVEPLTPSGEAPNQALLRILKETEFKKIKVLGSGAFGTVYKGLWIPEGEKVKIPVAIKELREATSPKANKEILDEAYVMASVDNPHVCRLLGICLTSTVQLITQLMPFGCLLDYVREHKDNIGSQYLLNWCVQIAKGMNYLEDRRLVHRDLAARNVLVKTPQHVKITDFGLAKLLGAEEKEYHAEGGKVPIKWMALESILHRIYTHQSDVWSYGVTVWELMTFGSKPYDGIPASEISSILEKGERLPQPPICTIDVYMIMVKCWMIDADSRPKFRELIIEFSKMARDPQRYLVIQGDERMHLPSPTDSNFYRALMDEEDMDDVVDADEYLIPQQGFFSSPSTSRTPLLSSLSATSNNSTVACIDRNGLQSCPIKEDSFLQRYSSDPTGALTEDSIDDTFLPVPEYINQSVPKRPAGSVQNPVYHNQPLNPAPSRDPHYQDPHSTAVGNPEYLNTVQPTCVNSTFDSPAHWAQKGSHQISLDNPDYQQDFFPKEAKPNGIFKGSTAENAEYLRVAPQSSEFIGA
In test [8] the target is Follistatin-related protein 3 (Homo sapiens) (UniProt O95633). As to the kind of experiment: compounds binding follistatin-related protein 3 – biochemical, small-molecule microarray, 635 nm fluorescence, primary screen (AID 1105).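 Also: score merges emission near 667 nm and signal to noise per printed spot across three slides.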 The settings on record: FSTL3 binding, higher = more signal.
Chain of Follistatin-related protein 3 (Homo sapiens) (O95633 whole entry, looked up): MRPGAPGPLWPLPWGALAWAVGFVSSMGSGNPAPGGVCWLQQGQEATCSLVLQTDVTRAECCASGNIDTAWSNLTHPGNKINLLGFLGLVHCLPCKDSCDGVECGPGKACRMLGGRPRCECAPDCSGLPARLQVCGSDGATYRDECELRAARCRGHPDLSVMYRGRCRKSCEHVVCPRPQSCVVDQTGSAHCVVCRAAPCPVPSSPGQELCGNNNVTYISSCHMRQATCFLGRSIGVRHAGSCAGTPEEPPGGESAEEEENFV
Test [9] deals with Dickkopf-related protein 1 (Homo sapiens) (UniProt O94907). As to the kind of experiment: small molecules binding DKK1 protein – biochemical, small-molecule microarray, 635 nm fluorescence scan, primary screen (AID 1106).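 Also: score merges emission near 667 nm with signal to noise over three replicate slides.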 The settings on record: higher = more signal.
Chain of Dickkopf-related protein 1 (Homo sapiens) (O94907 whole entry, looked up): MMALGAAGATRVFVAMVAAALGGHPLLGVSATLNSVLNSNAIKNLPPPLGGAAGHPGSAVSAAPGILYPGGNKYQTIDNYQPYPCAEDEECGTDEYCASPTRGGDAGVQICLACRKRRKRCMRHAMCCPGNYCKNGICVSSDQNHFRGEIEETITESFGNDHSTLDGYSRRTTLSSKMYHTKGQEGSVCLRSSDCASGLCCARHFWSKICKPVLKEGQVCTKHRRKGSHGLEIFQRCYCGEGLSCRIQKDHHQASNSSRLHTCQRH
In test [10] the test system is Inhibin beta A chain (activin A). As to the kind of experiment: small molecules binding activin A – biochemical, small-molecule microarray, 635 nm fluorescence scan, primary screen (AID 1107).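 Also: mouse activin A protein probed at 4.33 µg/mL on printed slides; score merges bound-protein fluorescence near 667 nm with spot signal-to-noise.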 The settings on record: INHBA, higher = more signal.
Test [11] concerns Human papillomavirus type 1a protein E7 (residues 44-93). As to the kind of experiment: small molecules binding HPV E7 44-93 – biochemical, small-molecule microarray, residues 44-93, 635 nm fluorescence, primary screen (AID 1108).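 Also: E7 fragment applied at 1 µg/mL in TBST for 1 h at 4 C; score combines spot fluorescence with its signal to noise ratio.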 The settings on record: fluorescence 635 nm, higher = more signal.
A short description of test [12]: hepatitis C replication reporter changes, two-sided – Huh7 cells, luciferase reporter, HCV replication inhibitor project, primary screen (AID 1109).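 Also: huh7 hepatoma cells harbouring a luciferase neomycin HCV replicon reporter; luciferase luminescence as measure of HCV replicon replication; test concentration not given here.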 The settings on record: Huh7 HCV replicon luciferase reporter, 48 h; higher = more signal.
Test [13] addresses Left-right determination factor 2 (Homo sapiens) (UniProt O00292). As to the kind of experiment: small molecules binding LEFTY2 protein – biochemical, small-molecule microarray, 635 nm fluorescence scan, primary screen (AID 1110). The settings on record: higher = more signal.
For test [14], the target named is Calmodulin-1 (Homo sapiens) (UniProt P0DP23). As to the kind of experiment: small molecules binding calmodulin-1 with EGTA – biochemical, small-molecule microarray, Cy5-labelled CALM1, profiling panel (AID 1111).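 Also: labelled calmodulin applied in Tris saline Tween buffer holding calcium plus EGTA and DTT.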 The settings on record: Cy5-CALM1 binding fluorescence, higher = more signal.
For test [15] the target is unchanged. As to the kind of experiment: small molecules binding Ca-loaded calmodulin-1 – biochemical, small-molecule microarray, Cy5-labelled CALM1, plus calcium, artefact control for SMM control-protein annotation, profiling panel (AID 1112).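 Also: score merges spot fluorescence with signal to noise from triplicate slides.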 The settings on record: Cy5-CALM1 binding fluorescence, higher = more signal.
Test [16] is described as follows: probe aWnt5a binding to arrayed compounds – biochemical, biotinylated probe, 635/667 nm fluorescence, primary screen (AID 1113).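 Also: score merges 667 nm fluorescence intensity with signal-to-noise per printed feature.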 The settings on record: small-molecule microarray, higher = more signal.
Test [17] in a line: probe aShh binding to arrayed compounds – biochemical, biotinylated probe, 635/667 nm fluorescence, primary screen (AID 1114).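 Also: probe is biotin-labelled aShh protein from a stem cell growth factor screen; measures binding of labelled protein to compounds printed on the slide; score merges feature fluorescence at 667 nm with signal-to-noise.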 The settings on record: small-molecule microarray, higher = more signal.
The nature of test [18]: probe aNog binding to arrayed compounds – biochemical, biotinylated probe, 635/667 nm fluorescence, primary screen (AID 1115).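 Also: probe is biotinylated aNog protein used at 0.15 µg/mL for 1 h at 4 C; z-score combines 667 nm fluorescence of each spot with its signal to noise.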 The settings on record: small-molecule microarray, higher = more signal.
Test [19] deals with Torsin-1A-interacting protein 1 (Homo sapiens) (UniProt Q5JTV8). As to the kind of experiment: compound microarray binding of lysate hLAP1 – cell lysate, small-molecule microarray, COS7 lysate, 635/667 nm fluorescence, primary screen (AID 1116). The settings on record: 635 nm fluorescence, higher = more signal.
Chain of Torsin-1A-interacting protein 1 (Homo sapiens) (Q5JTV8 whole entry, looked up): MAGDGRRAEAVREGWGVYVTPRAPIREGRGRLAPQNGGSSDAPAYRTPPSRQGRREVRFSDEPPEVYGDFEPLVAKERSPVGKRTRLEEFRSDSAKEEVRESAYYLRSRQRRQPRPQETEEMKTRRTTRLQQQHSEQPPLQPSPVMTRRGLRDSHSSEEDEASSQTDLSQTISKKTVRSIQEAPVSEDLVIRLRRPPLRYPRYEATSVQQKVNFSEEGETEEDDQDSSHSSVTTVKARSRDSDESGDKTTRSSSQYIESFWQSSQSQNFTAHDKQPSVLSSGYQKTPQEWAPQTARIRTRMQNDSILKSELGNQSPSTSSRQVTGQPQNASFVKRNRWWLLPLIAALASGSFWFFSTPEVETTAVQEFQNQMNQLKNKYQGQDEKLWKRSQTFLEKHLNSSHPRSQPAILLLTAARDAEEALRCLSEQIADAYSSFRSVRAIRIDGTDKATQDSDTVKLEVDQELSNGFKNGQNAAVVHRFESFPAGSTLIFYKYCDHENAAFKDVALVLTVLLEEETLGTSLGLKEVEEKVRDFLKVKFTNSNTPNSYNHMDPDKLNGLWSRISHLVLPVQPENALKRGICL
The target in test [20] is Alpha-bungarotoxin (Bungarus multicinctus) (UniProt P60615). As to the kind of experiment: compounds binding labelled alpha-BTX control protein – biochemical, small-molecule microarray, Alexa647 label, 635/667 nm fluorescence, artefact control for SMM control protein annotation, profiling panel (AID 1117). The settings on record: alpha-BTX-A647 binding fluorescence, higher = more signal.
Chain of Alpha-bungarotoxin (Bungarus multicinctus) (P60615 whole entry, looked up): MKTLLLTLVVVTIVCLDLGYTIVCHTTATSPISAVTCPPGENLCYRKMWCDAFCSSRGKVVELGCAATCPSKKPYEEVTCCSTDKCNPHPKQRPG

Activity calls are given as the source filed them.

Chain of Left-right determination factor 2 (Homo sapiens) (O00292 whole entry, looked up): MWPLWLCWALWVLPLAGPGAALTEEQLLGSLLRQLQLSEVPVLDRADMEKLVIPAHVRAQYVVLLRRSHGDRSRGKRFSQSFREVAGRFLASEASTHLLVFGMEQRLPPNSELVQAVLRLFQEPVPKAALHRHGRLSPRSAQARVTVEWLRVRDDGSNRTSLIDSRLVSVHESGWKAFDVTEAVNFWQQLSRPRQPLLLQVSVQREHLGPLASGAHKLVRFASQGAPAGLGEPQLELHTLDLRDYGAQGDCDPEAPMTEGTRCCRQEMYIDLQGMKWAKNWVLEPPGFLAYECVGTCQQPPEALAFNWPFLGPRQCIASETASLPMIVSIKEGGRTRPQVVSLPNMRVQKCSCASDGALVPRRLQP

As to `COC(=O)[C@]1(Cc2ccccc2CN=[N+]=[N-])N=C(c2ccc(OCCCO)cc2)O[C@@H]1c1ccccc1N=[N+]=[N-]`, the composite z-score in [1] is 0.973; in test [2], -0.507; in [3] it was 0.172; in [5], 0.267; in test [6], 0.135; in test [7] it was -0.296. Moreover, the composite z-score is -0.332 in [8]; -0.268 in test [9]; 1.08 in test [10]; -0.131 in [11]; -0.0976 in [13]; -0.0209 in [14]. The composite z-score in [15] was -0.307; in test [16], -0.0346; in test [17] it was -0.018; in test [18], 1.03; in test [19] it was 0.963; in test [20] it was 0.37. Moreover, the z-score in test [4] was -0.346 (inactive); in [12], -2.65.

Consider `Cc1c(NC(=O)/C(C#N)=C/C=C/c2ccc([N+](=O)[O-])cc2)c(=O)n(-c2ccccc2)n1C`, for which the composite z-score in test [1] is 1.18; in [2], 1.24; in test [3], 0.761; in test [5], 1.19; in test [6], 1.15; in [7], 0.404. For the same compound, the composite z-score is 1.21 in test [8]; 0.534 in test [9]; 0.256 in [10]; 0.572 in [11]; 0.328 in test [13]; 1.97 in [14]. In addition, the composite z-score in [15] was 0.72; in [16], -0.0792; in test [17] it was -0.0769; in [18], 0.457; in test [19], 1.37; in test [20], 1.13. Also, the z-score is 0.652 (inactive) in [4] and -1.71 in test [12].

On to `CCCCCN1CC=CC23O[C@@H]4/C=C\CCCOC(=O)C4[C@H]2C(=O)N(CCO)[C@@H]3C1=O` (stereo not given in full), for which the composite z-score in test [1] is 1.14; in test [2] it was -0.132; in test [3], 0.107; in test [5], -0.412; in test [6], 0.45; in test [7] it was -0.356. Also, the composite z-score in test [8] is -0.338; in test [9], -0.0986; in test [10], 1.14; in test [11], 1.45; in [13], -0.155; in test [14], -0.173. For the same compound, the composite z-score in test [15] was 0.463; in test [16] it was -0.13; in test [17], -0.0709; in test [18], -0.191; in [19] it was 0.162; in test [20], 0.227. The z-score was -1.83 (inactive) in test [4] and 0.548 in [12].

With `CCCC1(C(=O)OC)C=C2C(=C(C(C)C)C(=O)C2C)CN1` (stereo not given), the composite z-score was -0.129 in test [1]; 0.759 in [2]; 0.813 in test [3]; -0.474 in [5]; -1.63 in test [6]; -0.648 in test [7]. The composite z-score is -0.911 in test [8]; -0.724 in test [9]; 1.17 in [10]; -0.311 in [11]; -0.557 in [13]; 0.312 in [14]. The composite z-score in test [15] is 0.771; in test [16], 0.0375; in test [17], 0.381; in test [18] it was 0.658; in test [19], 2.29; in [20], -0.593. Further, the z-score in [4] was 1.44 (inactive); in test [12] it was -0.808.

For `COC(=O)[C@@]1(Cc2ccc(F)cc2)[C@H]2c3cc(C(=O)N(C)C)n(Cc4cccc5ccccc45)c3C[C@H]2CN1C(=O)c1ccccc1`, the composite z-score in test [1] was 0.796; in test [2] it was 0.926; in test [3], 1.04; in test [5], 1.13; in test [6], 0.111; in test [7] it was -0.953. Besides, the composite z-score was -0.242 in test [8]; -1.02 in test [9]; 0.644 in test [10]; 1.12 in test [11]; -0.856 in test [13]; 0.0818 in test [14]. Also, the composite z-score in [15] is 0.189; in test [16], 0.492; in test [17], 1.76; in test [18] it was 1.53; in test [19], 1.17; in test [20] it was -0.145. For the same compound, the results for the z-score in [4] and in test [12] were 0.551 (inactive) and -1.57, respectively.

The values are drawn from PubChem BioAssay.
